The text below walks through data of PubChem BioAssay.

The structures appear in SMILES notation. Active and inactive are the calls of the source.

For test [1], the system named is Plasmodium falciparum Sir2 (PF13_0152, Sir2A). The test can be described thus: pfSir2 binders on small-molecule microarrays, primary screen, biochemical, small-molecule microarray, 635 nm fluorescence (AID 1098).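 Also: score merges spot fluorescence intensity with its signal-to-noise ratio.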 The settings on record: small-molecule microarray binding, fluorescence 635 nm; higher = more signal.
Test [2] in a line: small-molecule microarray binders of probe aDKK1, primary screen, biochemical, biotinylated probe, 635/667 nm fluorescence (AID 1099).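 Also: score merges 667nm spot fluorescence with signal to noise across triplicate slides.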 The conditions noted are these: higher = more signal.
Test [3] is described as follows: small-molecule microarray binders of probe aCHRDL2, primary screen, biochemical, biotinylated probe, 635/667 nm fluorescence (AID 1100). The settings on record: higher = more signal.
Test [4] in a line: splicing luciferase reporter signal modulators, primary screen, spliceosome inhibition project, cell-based, HEK293, splice +/- reporter (AID 1101).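 Also: HEK293 cells carrying a splicing-competent luciferase reporter gene; test concentration not given here.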 The conditions noted are these: luminescence, 24 h, higher = more signal, called active from +8 up or from −8 down. Background: A reporter such as luciferase makes a cellular process visible.
Test [5] concerns the target Fibroblast growth factor 10 (Homo sapiens) (UniProt O15520). Description: FGF10 binders on small-molecule microarrays, primary screen, biochemical, small-molecule microarray, 635 nm fluorescence (AID 1102). The conditions noted are these: FGF10 binding, fluorescence 635 nm, higher = more signal.
Test [6] relates to glycogen synthase kinase-3 (GSK3A per assay name; protocol says GSK3B). Description: GSK3 binders on small-molecule microarrays, primary screen, biochemical, small-molecule microarray, 635 nm fluorescence, GSK3A (AID 1103). Also: the record names both GSK3A and GSK3B. The settings on record: small-molecule microarray binding, fluorescence 635 nm; higher = more signal.
For test [7], the target named is Epidermal growth factor receptor (Homo sapiens) (UniProt P00533). Description: EGFR binders on small-molecule microarrays, primary screen, biochemical, small-molecule microarray, 635 nm fluorescence (AID 1104).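 Also: score merges 667 nm emission intensity with spot signal to noise over triplicate slides.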 The settings on record: EGFR binding, higher = more signal.
Test [8] deals with Follistatin-related protein 3 (Homo sapiens) (UniProt O95633). The test can be described thus: FSTL3 binders on small-molecule microarrays, primary screen, biochemical, small-molecule microarray, 635 nm fluorescence (AID 1105).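 Also: score merges emission near 667 nm and signal to noise per printed spot across three slides.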 The conditions noted are these: FSTL3 binding, higher = more signal.
Test [9] has as its target Dickkopf-related protein 1 (Homo sapiens) (UniProt O94907). Description: DKK1 binders on small-molecule microarrays, primary screen, biochemical, small-molecule microarray, 635 nm fluorescence scan (AID 1106).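 Also: score merges emission near 667 nm with signal to noise over three replicate slides.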 The conditions noted are these: DKK1 binding, higher = more signal.
In test [10] the test system is Inhibin beta A chain (activin A). The test can be described thus: INHBA (activin A) binders on microarrays, primary screen, biochemical, small-molecule microarray, 635 nm fluorescence scan (AID 1107).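 Also: mouse activin A protein probed at 4.33 µg/mL on printed slides; score merges bound-protein fluorescence near 667 nm with spot signal-to-noise.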 The settings on record: small-molecule microarray binding, higher = more signal.
Test [11] has as its system Human papillomavirus type 1a protein E7 (residues 44-93). Description: HPV1a E7 fragment binders on microarrays, primary screen, biochemical, small-molecule microarray, residues 44-93, 635 nm fluorescence (AID 1108).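 Also: E7 fragment applied at 1 µg/mL in TBST for 1 h at 4 C; score combines spot fluorescence with its signal to noise ratio.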 The conditions noted are these: small-molecule microarray binding, fluorescence 635 nm; higher = more signal.
Test [12] can be described thus: modulators of HCV replicon luciferase signal, primary screen, HCV replication inhibitor project, Huh7 cells, luciferase reporter (AID 1109).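 Also: huh7 hepatoma cells harbouring a luciferase neomycin HCV replicon reporter; luciferase luminescence as measure of HCV replicon replication; test concentration not given here.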 The settings on record: 48 h, higher = more signal. (A replicon is a self-replicating genome or part of one, used to study replication in cells.)
Test [13] addresses Left-right determination factor 2 (Homo sapiens) (UniProt O00292). The test can be described thus: LEFTY2 binders on small-molecule microarrays, primary screen, biochemical, small-molecule microarray, 635 nm fluorescence scan (AID 1110). The settings on record: LEFTY2 binding, higher = more signal.
Test [14] deals with Calmodulin-1 (Homo sapiens) (UniProt P0DP23). Description: CALM1 binders on microarrays, EGTA buffer, profiling panel, biochemical, small-molecule microarray, Cy5-labelled CALM1 (AID 1111).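 Also: labelled calmodulin applied in Tris saline Tween buffer holding calcium plus EGTA and DTT.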 The conditions noted are these: Cy5-CALM1 binding fluorescence, higher = more signal.
Test [15] has the same target. Description: calcium-bound CALM1 binders on microarrays, profiling panel, artefact control for SMM control-protein annotation, biochemical, small-molecule microarray, Cy5-labelled CALM1, plus calcium (AID 1112).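 Also: score merges spot fluorescence with signal to noise from triplicate slides.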 The conditions noted are these: Cy5-CALM1 binding fluorescence, higher = more signal.
A short description of test [16]: small-molecule microarray binders of probe aWnt5a, primary screen, biochemical, biotinylated probe, 635/667 nm fluorescence (AID 1113).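 Also: score merges 667 nm fluorescence intensity with signal-to-noise per printed feature.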 The settings on record: higher = more signal.
Test [17] is described as follows: small-molecule microarray binders of probe aShh, primary screen, biochemical, biotinylated probe, 635/667 nm fluorescence (AID 1114).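 Also: probe is biotin-labelled aShh protein from a stem cell growth factor screen; measures binding of labelled protein to compounds printed on the slide; score merges feature fluorescence at 667 nm with signal-to-noise.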 The settings on record: higher = more signal.
Test [18] in a line: small-molecule microarray binders of probe aNog, primary screen, biochemical, biotinylated probe, 635/667 nm fluorescence (AID 1115).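 Also: probe is biotinylated aNog protein used at 0.15 µg/mL for 1 h at 4 C; z-score combines 667 nm fluorescence of each spot with its signal to noise.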 The conditions noted are these: higher = more signal.
Test [19] addresses Torsin-1A-interacting protein 1 (Homo sapiens) (UniProt Q5JTV8). The test can be described thus: LAP1 binders from COS7 cell lysate, primary screen, small-molecule microarray, 635/667 nm fluorescence (AID 1116). The conditions noted are these: COS7-hLAP1 lysate binding, 635 nm fluorescence, higher = more signal.
For test [20], the target named is Alpha-bungarotoxin (Bungarus multicinctus) (UniProt P60615). Description: alpha-bungarotoxin binders on microarray, profiling panel, artefact control for SMM control protein annotation, biochemical, small-molecule microarray, Alexa647 label, 635/667 nm fluorescence (AID 1117). The conditions noted are these: alpha-BTX-A647 binding fluorescence, higher = more signal.
Sequence of Alpha-bungarotoxin (Bungarus multicinctus) (P60615 whole entry, looked up): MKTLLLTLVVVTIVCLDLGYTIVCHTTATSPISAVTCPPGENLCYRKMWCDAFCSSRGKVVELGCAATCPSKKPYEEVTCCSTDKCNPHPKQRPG

Sequence of Torsin-1A-interacting protein 1 (Homo sapiens) (Q5JTV8 whole entry, looked up): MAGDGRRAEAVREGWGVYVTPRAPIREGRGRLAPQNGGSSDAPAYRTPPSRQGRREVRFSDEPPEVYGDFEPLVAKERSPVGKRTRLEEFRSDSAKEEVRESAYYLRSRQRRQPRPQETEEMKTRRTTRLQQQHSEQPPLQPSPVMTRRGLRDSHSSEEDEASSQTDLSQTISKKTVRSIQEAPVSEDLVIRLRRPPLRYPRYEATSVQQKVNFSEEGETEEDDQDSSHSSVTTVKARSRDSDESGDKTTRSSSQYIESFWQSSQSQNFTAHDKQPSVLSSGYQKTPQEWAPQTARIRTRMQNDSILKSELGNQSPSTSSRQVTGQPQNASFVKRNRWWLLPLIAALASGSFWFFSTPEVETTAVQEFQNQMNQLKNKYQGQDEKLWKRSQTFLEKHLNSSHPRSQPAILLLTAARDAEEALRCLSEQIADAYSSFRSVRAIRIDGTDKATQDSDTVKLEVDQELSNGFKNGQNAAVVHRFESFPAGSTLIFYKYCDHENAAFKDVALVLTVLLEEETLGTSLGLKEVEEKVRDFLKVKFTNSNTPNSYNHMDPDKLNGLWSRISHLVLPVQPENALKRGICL
Sequence of Epidermal growth factor receptor (Homo sapiens) (P00533 whole entry, looked up): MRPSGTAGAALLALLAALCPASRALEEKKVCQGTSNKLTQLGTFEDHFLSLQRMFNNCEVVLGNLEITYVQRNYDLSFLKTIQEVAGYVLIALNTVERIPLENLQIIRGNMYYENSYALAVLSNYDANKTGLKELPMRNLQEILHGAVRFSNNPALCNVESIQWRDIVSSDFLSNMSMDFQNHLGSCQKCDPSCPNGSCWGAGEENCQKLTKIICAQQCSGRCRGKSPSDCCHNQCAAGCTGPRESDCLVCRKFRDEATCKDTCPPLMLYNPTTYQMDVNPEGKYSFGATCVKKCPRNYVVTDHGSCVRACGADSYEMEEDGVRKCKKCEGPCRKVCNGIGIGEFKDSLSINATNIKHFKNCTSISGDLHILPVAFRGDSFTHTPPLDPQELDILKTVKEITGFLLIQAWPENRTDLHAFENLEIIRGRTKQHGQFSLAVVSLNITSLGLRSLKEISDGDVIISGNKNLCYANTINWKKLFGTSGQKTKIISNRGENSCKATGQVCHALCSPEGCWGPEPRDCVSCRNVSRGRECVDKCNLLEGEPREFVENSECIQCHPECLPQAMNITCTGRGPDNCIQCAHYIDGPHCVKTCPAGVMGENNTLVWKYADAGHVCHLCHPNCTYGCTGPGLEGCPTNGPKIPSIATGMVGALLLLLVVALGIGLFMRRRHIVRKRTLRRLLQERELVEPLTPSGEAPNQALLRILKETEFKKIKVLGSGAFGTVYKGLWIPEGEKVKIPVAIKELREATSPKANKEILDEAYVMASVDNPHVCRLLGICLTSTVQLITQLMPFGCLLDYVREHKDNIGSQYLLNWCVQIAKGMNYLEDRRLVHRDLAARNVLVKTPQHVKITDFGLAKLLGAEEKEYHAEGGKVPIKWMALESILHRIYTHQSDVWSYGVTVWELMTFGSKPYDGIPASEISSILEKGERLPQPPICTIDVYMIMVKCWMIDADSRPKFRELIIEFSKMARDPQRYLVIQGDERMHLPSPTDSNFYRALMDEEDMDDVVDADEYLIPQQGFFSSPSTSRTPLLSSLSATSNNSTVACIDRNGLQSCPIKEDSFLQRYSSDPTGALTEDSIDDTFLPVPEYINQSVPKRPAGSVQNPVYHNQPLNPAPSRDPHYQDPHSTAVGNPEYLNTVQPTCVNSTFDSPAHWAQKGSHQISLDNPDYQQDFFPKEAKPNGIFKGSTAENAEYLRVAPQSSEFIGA
Sequence of Follistatin-related protein 3 (Homo sapiens) (O95633 whole entry, looked up): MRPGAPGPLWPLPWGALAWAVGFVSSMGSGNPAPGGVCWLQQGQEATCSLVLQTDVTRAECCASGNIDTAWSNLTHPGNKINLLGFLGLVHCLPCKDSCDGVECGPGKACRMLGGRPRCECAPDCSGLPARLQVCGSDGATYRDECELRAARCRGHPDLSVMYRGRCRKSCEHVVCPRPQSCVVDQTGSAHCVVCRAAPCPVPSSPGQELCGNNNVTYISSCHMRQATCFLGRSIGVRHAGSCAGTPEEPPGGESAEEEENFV
Sequence of Left-right determination factor 2 (Homo sapiens) (O00292 whole entry, looked up): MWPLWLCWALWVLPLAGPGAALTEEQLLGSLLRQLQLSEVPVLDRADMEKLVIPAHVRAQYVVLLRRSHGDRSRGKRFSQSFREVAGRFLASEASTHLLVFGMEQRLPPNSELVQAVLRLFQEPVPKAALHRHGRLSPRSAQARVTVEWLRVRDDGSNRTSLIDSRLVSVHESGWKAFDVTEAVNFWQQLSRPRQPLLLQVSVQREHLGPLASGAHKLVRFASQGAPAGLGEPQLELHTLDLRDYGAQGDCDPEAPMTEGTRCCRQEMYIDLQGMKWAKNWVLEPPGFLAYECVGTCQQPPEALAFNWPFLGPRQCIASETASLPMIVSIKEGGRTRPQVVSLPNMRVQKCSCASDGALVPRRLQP
Sequence of Dickkopf-related protein 1 (Homo sapiens) (O94907 whole entry, looked up): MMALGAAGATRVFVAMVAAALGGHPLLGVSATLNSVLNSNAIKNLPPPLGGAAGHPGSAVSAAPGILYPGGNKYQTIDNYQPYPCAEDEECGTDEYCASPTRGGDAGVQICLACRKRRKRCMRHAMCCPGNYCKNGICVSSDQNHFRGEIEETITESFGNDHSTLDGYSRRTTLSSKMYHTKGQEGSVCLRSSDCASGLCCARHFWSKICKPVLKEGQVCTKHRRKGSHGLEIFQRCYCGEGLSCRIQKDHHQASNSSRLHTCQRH
Sequence of Fibroblast growth factor 10 (Homo sapiens) (O15520 whole entry, looked up): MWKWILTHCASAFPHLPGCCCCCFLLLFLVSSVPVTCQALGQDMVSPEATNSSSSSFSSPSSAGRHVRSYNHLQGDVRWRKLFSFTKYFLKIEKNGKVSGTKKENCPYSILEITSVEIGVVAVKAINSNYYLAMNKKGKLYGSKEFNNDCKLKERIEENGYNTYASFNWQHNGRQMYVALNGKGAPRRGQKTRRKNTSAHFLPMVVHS

Consider `CCOC(=O)C1=C[C@@H](C(C)C)N(S(=O)(=O)c2ccc(C)cc2)[C@H]1c1ccc(C(C)C)cc1`, for which the composite z-score in test [1] is 1.65; in test [2], -0.132; in test [3], -0.229; in [5] it was 1.04; in test [6] it was 1.3; in test [7] it was 0.848. Further, the composite z-score in [8] turned out to be 1.35; in [9], 0.57; in test [10], 0.375; in test [11], 1.35; in test [13], 0.524; in test [14] it was 1.33. The composite z-score in test [15] is -0.144; in [16] it was -0.0735; in test [17] it was -0.138; in test [18] it was -0.58; in [19], 0.324; in [20], 1.1. Also, the results for the z-score in test [4] and in [12] were 0.449 (inactive) and -2.16, respectively.

With `[N-]=[N+]=Nc1ccccc1[C@@H]1OC(c2ccc(OCCCO)cc2)=N[C@]1(CCS(=O)(=O)c1ccccc1)C(=O)N1CCOCC1`, the composite z-score came out at 1.43 in test [1]; 1.04 in test [2]; 0.994 in [3]; 1.37 in test [5]; 1.09 in test [6]; 0.569 in [7]. For the same molecule, the composite z-score in test [8] was determined as 1.36; in test [9], 0.14; in [10] it was 1.58; in test [11] it was 1.03; in test [13], 0.647; in test [14], 1.74. Moreover, the composite z-score amounted to 0.764 in test [15]; 0.16 in test [16]; 0.326 in [17]; 0.939 in test [18]; 1.42 in test [19]; 2.84 in test [20]. The z-score in test [4] is -0.4 (inactive); in test [12], 2.34.

As to `CC=CC(O)C1C=CC2C(=O)N(c3ccccc3)C(=O)C2N1Nc1ccc(C(C)C)cc1` (stereo not given), the composite z-score was 0.534 in test [1]; 0.75 in test [2]; 0.973 in test [3]; 0.878 in test [5]; 1.24 in test [6]; 0.122 in test [7]. Further, the composite z-score in test [8] was determined as 1.3; in test [9] it was 0.14; in test [10] it was 0.841; in [11], 1.42; in test [13], 0.363; in test [14], 1.42. Moreover, the composite z-score in test [15] is 0.138; in test [16] it was 0.0194; in test [17], 0.0469; in test [18], 1.65; in test [19], 0.37; in test [20] it was 1.78. In addition, the figures for the z-score in test [4] and in test [12] were -0.235 (inactive) and 0.837, respectively.

As for `C=CCC(OC(C)=O)[C@@H]1[C@@H](N(Cc2ccc(-c3cccc(C(F)(F)F)c3)o2)C(=O)c2ccc(C)cc2)c2cc(OCCCO)ccc2N1C(=O)c1ccc(-c2ccccc2)cc1` (stereo not given in full), the composite z-score in test [1] is 0.44; in test [2], -0.0544; in test [3], 0.0823; in [5], 0.0825; in test [6], -1; in test [7], -0.0697. Moreover, the composite z-score is 0.473 in test [8]; -0.0581 in [9]; 1.23 in test [10]; -0.734 in [11]; -0.0524 in [13]; -0.201 in [14]. The composite z-score was -0.147 in test [15]; -0.124 in test [16]; -0.16 in [17]; -0.363 in [18]; -0.178 in [19]; -0.286 in test [20]. Besides, the z-score in [4] is -0.714 (inactive); in test [12], -0.094.

`CCOC(=O)C[C@H]1[C@H](OC(=O)c2ccccc2-c2ccccc2)[C@@H](NC(=O)Cc2ccc(OC)cc2)c2cc(OCCCO)ccc2N1C(=O)c1ccccc1`: the composite z-score in [1] was -0.394; in test [2], -0.236; in test [3], -0.0402; in test [5], 0.225; in test [6], -1.28; in test [7], 0.192. The composite z-score in test [8] was -0.0572; in [9] it was 0.232; in test [10] it was 0.34; in test [11] it was 0.0712; in test [13], -0.3; in test [14] it was -0.0521. The composite z-score in test [15] is -0.317; in test [16], -0.0519; in test [17], -0.327; in test [18], -0.443; in [19] it was 0.246; in test [20] it was -0.0826. For the same molecule, the z-score in [4] was -0.258 (inactive); in [12], -2.08.
